Screen size: about 48,000 compounds; about 13,000 (27%) showed an effect of 50% or more. This is one part of the list.
tested on: Wolbachia pipientis; experiment: Anti-Wolbachia Cell-Based Screen; assay type: functional; parameters: scale not given: in the data most compounds retested in dose-response had high values; details: 5 µM

Row | SMILES | Percent Effect [%]
1 | Cc1nc(N2CCN(C)CC2)ncc1C(=O)N1CCCCC1 | 123.3
2 | Cc1ccc(-c2cc(CNC(=O)N3CCOC(C)C3)on2)cc1 (stereo not drawn) | -4.045
3 | COc1ccc(-c2nc3c([nH]2)CCNC3)c(OC)c1OC | -10.21
4 | Cc1noc(CCCC(=O)Nc2ncccc2Br)n1 | -19.61
5 | CCN1CCN(c2ncnc3c2CCN(C(=O)C2CC2)C3)CC1 | -21.72
6 | COCC1CN(Cc2cccnc2)Cc2nnn(CC3CC3)c21.O=C(O)C(F)(F)F.O=C(O)C(F)(F)F (stereo not drawn) | -2.73
7 | COC(=O)c1ccc(N2CCN(C(=O)CC(F)(F)F)C(C)C2)cc1 (stereo not drawn) | -6.136
8 | COc1cc(-c2nc3c([nH]2)CCCNC3=O)ccc1OC(C)C | 84.8
9 | COc1ncccc1C(=O)NC1CCOc2ccccc21 (stereo not drawn) | 117.1
10 | Cc1noc([C@H]2C[C@@H]3CCN(CC4CCOCC4)C[C@H]3O2)n1.O=C(O)C(F)(F)F | 8.046
11 | Cc1cnc(CN2CCOC(CN(C)c3cccnn3)C2)cn1 (stereo not drawn) | 10.01
12 | CCc1cn[nH]c1C1CCN(C(=O)c2cccc(O)c2C)CC1 | -3.715
13 | CCCn1[nH]cc/c1=N\C(=O)CN1CCc2c(nc(C(C)C)n2C)C1 | -3.864
14 | O=C(Cc1cccs1)N1Cc2nc(COCC3CC3)oc2C1 | 106.2
15 | O=C(NC1CCNC1)C1(N2CCCCC2)Cc2ccccc2C1 (stereo not drawn) | 108.7
16 | CCc1cc(CN(C)Cc2nc(-c3ccc(OC)cc3F)oc2C)on1 | -9.467
17 | CCOCCN1CCN(Cc2nnc(C3CC3)o2)CC1C (stereo not drawn) | -16.34
18 | OC(CN(Cc1ccccc1)Cc1ccccn1)c1cccs1 (stereo not drawn) | -16.67
19 | O=C(c1ccc(S(=O)(=O)NCC(F)F)cc1)N1C[C@H]2CNC[C@H]2C1 | 19.64
20 | CCS(=O)(=O)NCCNCc1ccc(Cl)c2cccnc12 | 1.555
21 | O=C(C1CCOC1)N1CCC2(CC1)Cc1ccccc1CNC2=O (stereo not drawn) | -36.36
22 | CC[C@@H](CO)Nc1cc(-c2cn[nH]c2)ncn1 | 98.52
23 | COc1ccccc1CN1CCCCC1c1n[nH]cc1-c1cc(C)no1.Cl (stereo not drawn) | 107.2
24 | COC(=O)c1ccc2ccn(CC3COCCO3)c(=O)c2c1 (stereo not drawn) | -29.12
25 | CC(C)=CCN1CCC(c2nccn2Cc2cscn2)CC1 | 3.314
26 | CCOc1cc(N2CCN(C(=O)c3ccc(OC)cc3)CC2)nc(C)n1 | 6.189

Row | SMILES | Percent Effect [%]
27 | Cc1ccc(S(=O)(=O)NC(=O)c2cccc3c2OCCO3)c(C)c1 | -13.25
28 | CN(Cc1cccnc1N)Cc1cccc2ncccc12 | 108.3
29 | COCC(NC(=O)c1cn2ccsc2n1)c1ccnn1C (stereo not drawn) | 103.8
30 | CCn1c(CN(C)C)nnc1C1CCN(Cc2cnc(C)nc2)CC1 | -9.341
31 | O=C(c1ccccn1)C1CCCN(c2nccc(CCC(F)(F)F)n2)C1 (stereo not drawn) | 2e-14
32 | CCc1c(C(=O)NCC(=O)OCC2CC2)cnn1-c1ccc(C)cc1 | -8.085
33 | CC(C)(C)c1nc2cc(NC(=O)Cn3ccc(=O)[nH]c3=O)ccc2o1 | -2.056
34 | CSc1ccc(CNC(c2ccccc2)c2nccn2C)cc1 (stereo not drawn) | -1.677
35 | Cc1cc(C)n(NC(=O)c2cccc3c2OCC3)c(=O)c1 | -19.93
36 | Cn1cc(C(=O)N2CC[C@@H]3[C@@H]2CCN3c2ccccn2)cn1 | -3.073
37 | CCOC(C)c1nc(Cn2cccn2)cs1 (stereo not drawn) | -9.016
38 | CC(C)NC(=O)C[C@@H]1CCNC[C@@H]1Cc1cc(-c2ccccn2)on1 | -9.264
39 | CCOCCN(C)C(c1cccnc1)c1ccc(F)cc1F (stereo not drawn) | -0.1699
40 | COC(=O)C(NC(=O)COC1CCCCC1)c1ccccc1 (stereo not drawn) | 3.192
41 | O=C(CC1CCCCC1)NC1CCCc2nc(N3CCOCC3)ncc21 (stereo not drawn) | 100.9
42 | Cn1cccc1C(=O)N[C@H]1CN(Cc2ccoc2)[C@@H]2CCCO[C@H]12.O=C(O)C(F)(F)F | 107.4
43 | COc1cccn(CC(=O)N(C)CCCOc2c(C)cccc2C)c1=O | -81.04
44 | O=C(O)C(F)(F)F.c1cncc(N2CCOCC3(CCCN(c4nncs4)C3)C2)c1 (stereo not drawn) | -4.249
45 | COCc1ccccc1NC(=O)[C@@H]1CCCN1C(=O)c1ccco1 | 6.983
46 | CCOCC(=O)Nc1cc(-n2nnnc2C2CC2)ccc1F | -4.453
47 | c1ccc(CN2CCC(NCCSc3ncn[nH]3)C2)cc1 (stereo not drawn) | 12.73
48 | CCOCCn1nc(C)cc1C(=O)N1CC[C@](C)(O)C(C)(C)C1 | 2.862
49 | Cc1nnc(CN2CCN(CC(O)c3cccc(F)c3)CC2)n1C (stereo not drawn) | 8.346
50 | Cn1cc(C(=O)Nc2cccc(Oc3ccncc3)c2)ccc1=O | -26.42
51 | COc1c(C(=O)N2CCNC(=O)C2)cnc2c1c(C)nn2C | 124.2
52 | CC(=O)N1CCC(NC[C@H]2Cn3c(-c4ccccc4)cnc3CO2)CC1 | -3.853

Row | SMILES | Percent Effect [%]
53 | Cn1cc(NC(=O)c2ccccn2)cc(Br)c1=O | 3.766
54 | CCCn1nccc1-c1nccnc1CC1CCN(C(C)=O)CC1 | 113
55 | CC(=O)NCC(=O)N1CCOC2(CCCN(c3ccc(C)nn3)C2)C1 (stereo not drawn) | 107.9
56 | Cc1oc(C(C)C)cc1C(=O)N1CCN(c2cnn(C)c(=O)c2)CC1 | -13.93
57 | CSc1ccccc1NC(=O)CCC(=O)N(C)C1CCN(C)CC1 | 6.723
58 | COCCC(=O)N1CC[C@@H](N2CCN(C)CC2)[C@@H]1Cc1ccccc1 | -8.117
59 | CC(CNC(=O)OC(C)(C)C)N(C)C(=O)COc1ccccc1C#N (stereo not drawn) | 101.4
60 | CCOc1ncccc1NC(=O)NC1CCN(C(C)=O)CC1 | 106.2
61 | CC(CNCc1ccncc1)Oc1ccccn1.Cl (stereo not drawn) | 14.12
62 | Cc1nc(-c2ccccc2C)n(CC(=O)NC(C)C)n1 | -16.1
63 | O=C(O)C(F)(F)F.O=C(c1ncccn1)N1C[C@H]2CCC[C@@]2(COCc2ccncc2)C1 | 6.096
64 | CCNC(=O)[C@@H]1C[C@@H](n2cc(CN(CC)CC)nn2)CN1 | -7.284
65 | COC1CCCN(C(=O)NCC(C)(C)SC)C1 (stereo not drawn) | -6.562
66 | CC(C)N(Cc1nccn1C)C(=O)c1cc(Cl)c[nH]c1=O | -15.2
67 | Cc1cc(NC(=O)CN2CCc3nn(C)c(=O)cc3C2)on1 | -13.84
68 | Cc1[nH]c2c(F)cccc2c1CC(=O)NCc1csc(N(C)C)n1 | -5.819
69 | CCn1cc(NC(=O)c2cccc(CN3C[C@@H](C)O[C@@H](C)C3)c2)nn1 | 90.95
70 | CCCc1cc(C(=O)N(CC)Cc2ccncc2)[nH]n1 | -8.767
71 | Cc1ccc(C(NC(=O)CN2CCc3cncnc3C2)C2CC2)cc1 (stereo not drawn) | 0.6852
72 | CC(C)CC(=O)N1CC[C@@H]2CN(Cc3cccnc3)S(=O)(=O)[C@@H]2CC1 | 111.2
73 | COC(=O)c1c(Cl)c(C2CC2)nc2onc(C)c12 | 129
74 | O=C(CSC1=NS(=O)(=O)c2cc(Cl)ccc2N1)c1ccccc1 | 112.7
75 | CC(C)NC(=O)CCNC(=O)Nc1cnn(-c2ccccc2Cl)c1 | -14.09
76 | CCc1cc(CN(C)C(=O)c2nnc(CN(C)C)o2)on1 | -21.92
77 | Cn1nc2c(cc1=O)CN(CC(=O)Nc1cc(C(C)(C)C)no1)CC2 | 4.087
78 | CCc1ncc2c(n1)CN(CC(=O)NC1CCCCNC1=O)CC2 (stereo not drawn) | -10.76

Row | SMILES | Percent Effect [%]
79 | CN(C)CCOCc1nnc2n1CCN(CC1CC1)CC2.O=C(O)C(F)(F)F.O=C(O)C(F)(F)F | 103.3
80 | CSc1ccc(OC(C)C(=O)Nc2c(C)n[nH]c2C)cc1 (stereo not drawn) | -3.157
81 | CC(=O)NCCNc1nccc(CCC(F)(F)F)n1 | -2.049
82 | O=C(CN1CCCCC1Cn1cncn1)NC1CCN(C2CC2)CC1 (stereo not drawn) | -6.056
83 | O=C(CCCC1CCCC1)NS(=O)(=O)CC1CC1 | 4.87
84 | CSCCNC(=O)C1CCC(=O)N(C2CCCC2)C1 (stereo not drawn) | -26.76
85 | O=S1(=O)CCC(N(CCc2ccc3c(c2)CCO3)C2CC2)C1 (stereo not drawn) | -1.378
86 | Cc1ncccc1C(=O)Nc1ccc2ccn(CCN(C)C)c2c1 | -6.665
87 | CCc1nc(C2CCCN2C(=O)CCc2cscn2)no1 (stereo not drawn) | 107.6
88 | CN(CCN1CCCCCC1)c1nccc(N2CCC(O)C2)n1 (stereo not drawn) | 17.45
89 | O=C(O)c1csc(S(=O)(=O)N2CCCc3ccc(F)cc32)c1 | -8.72
90 | O=C(c1ccco1)N1CCOCC2(C1)CN(c1ccoc1)C(=O)CO2 (stereo not drawn) | 100.8
91 | Cc1nn(C)cc1C(=O)N1CCC(CSc2ccccc2)C1 (stereo not drawn) | -5
92 | FC(F)(F)Oc1cccc(CNC[C@H]2Cn3ccnc3CO2)c1 | -15.74
93 | Cc1ccc(CN2Cc3nnn(C)c3C(COCC3CC3)C2)o1.O=C(O)C(F)(F)F (stereo not drawn) | 1.722
94 | CCSCCC(C)N(C)C(=O)c1cc(C)no1 (stereo not drawn) | -5.306
95 | O=C(Cn1ccc2ccc(Br)cc21)NC[C@@H]1CCCN2CCCC[C@H]12 | 19.6
96 | O=C(Nc1cc(-c2ccccc2)on1)N1CC[C@H](O)C1 | -19.05
97 | Fc1cccc2c1CCC2NCc1ccc(N2CCOCC2)cc1 (stereo not drawn) | 19.23
98 | CC(=O)N1CCCC1c1nnn2cc(NCc3cccnc3)ccc12.O=C(O)C(F)(F)F.O=C(O)C(F)(F)F (stereo not drawn) | 4.094
99 | Cc1nc(CN(C)C2CCN(Cc3cccc4cccnc34)C2)no1 (stereo not drawn) | 89.88
100 | CC(C)NC(=O)[C@H]1C[C@@H]2[C@@H](C1)OCCN2Cc1nccs1.O=C(O)C(F)(F)F | 0.8743
101 | O=C1CCCc2occ(C(=O)N3CCCC4(CCNC4)C3)c21 (stereo not drawn) | -0.7654
102 | Cc1occc1C(=O)N1CC[C@@H]2[C@@H](CO[C@H]2CNS(C)(=O)=O)C1 | -7.18
103 | CN(C)CC1CN(Cc2ccc3c(c2)OCO3)Cc2nccn2C1.O=C(O)C(F)(F)F.O=C(O)C(F)(F)F (stereo not drawn) | 4.386

— ChEMBL document CHEMBL3988442, “University of Dundee, Small-Polar-MMV Screening Library” (2021)
